# In PubChem BioAssay (Tox21):
# Records with an inconclusive call do not appear. Entries that show only a call come without a potency. Activity calls are given as the source filed them. Calls follow the shape of the dose curve; as a rule, active = well fitted curve in the direction sought with a large enough effect in the repeat runs; inconclusive = weak or mixed curves; inactive = no such curve, though single readings can be large; an effect the other way counts as inactive or inconclusive.
# What was measured:
# [1] = biological target: Voltage-gated inwardly rectifying potassium channel KCNH2 (Homo sapiens) (UniProt Q12809); assay: Human Ether-a-go-go-Related Gene (hERG) channel small molecule antagonists: fluorescence cell-based qHTS assay (AID 1671200); conditions: hERG-U2OS cells, FluxOR thallium flux fluorescence; series mostly up to 76.8 µM; also: nearly all actives have a fitted effect of over 50% in size; also: potency is read from the fitted curve at half-maximal effect
# Outline: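 Measured: Tl+ flux via fluorescence (480/540 nm) in hERG-expressing U2OS cells after 1 h dye loading at room temperature.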
# [2] = biological target: Cytochrome P450 3A4 (Homo sapiens) (UniProt P08684); assay: Cytochrome P450 Family 3 Subfamily A Member 4 (CYP3A4) small molecule antagonists: luciferase reporter qHTS assay (AID 1671201); conditions: P450-Glo CYP3A4 enzyme, luciferin luminescence, 1 h; series mostly up to 115 µM; also: nearly all actives have a fitted effect of over 50% in size; also: potency is read from the fitted curve at half-maximal effect
# Outline: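 Setup: enzyme-substrate mix, compound pin transfer, 10 min RT. Reaction: NADPH regeneration solution, 1 h RT. Readout: detection reagent stops turnover, luminescence measured after 20 min, expressed in relative luminescence units.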
# [3] = biological target: Cytochrome P450 2C9 (Homo sapiens) (UniProt P11712); assay: Cytochrome P450 Family 2 Subfamily C Member 9 (CYP2C9) small molecule antagonists: luciferase reporter qHTS assay (AID 1671198); conditions: P450-Glo CYP2C9 enzyme assay, luciferin luminescence; series mostly up to 115 µM; also: nearly all actives have a fitted effect of over 50% in size; also: potency is read from the fitted curve at half-maximal effect
# Outline: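 CYP2C9 activity was measured with a P450-Glo proluciferin substrate. Enzyme–substrate mix was held with compound for 10 min at room temperature, then NADPH regeneration solution was added for 1 h at 37C. Luciferin product was read as luminescence.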
# [4] = biological target: Cytochrome P450 1A2 (Homo sapiens) (UniProt P05177); assay: Cytochrome P450 Family 1 Subfamily A Member 2 (CYP1A2) small molecule antagonists: luciferase reporter qHTS assay (AID 1671199); conditions: P450-Glo CYP1A2 enzyme, luciferin luminescence, 1 h; series mostly up to 53 µM; also: nearly all actives have a fitted effect of over 50% in size; also: potency is read from the fitted curve at half-maximal effect
# Outline: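 Read-out is luminescence from luciferin detection reagent (20 min) proportional to CYP1A2 activity; compounds in DMSO preincubated 10 min with enzyme and proluciferin substrate, then NADPH regeneration solution, 1 h, room temperature.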
# [5] = biological target: Cytochrome P450 2C19 (Homo sapiens) (UniProt P33261); assay: Cytochrome P450 Family 2 Subfamily C Member 19 (CYP2C19) small molecule antagonists: luciferase reporter qHTS assay (AID 1671197); conditions: P450-Glo CYP2C19 enzyme, luciferin luminescence, 1 h; series mostly up to 115 µM; also: nearly all actives have a fitted effect of over 65% in size
# Outline: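 Quantitative high-throughput screen of the Tox21 library using CYP2C19 with proluciferin substrate. Reaction: NADPH regeneration, 37C, 1 h, after 10 min compound preincubation at room temperature. Readout: luminescence.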
# Cytochrome P450 2C9 (Homo sapiens), sequence (P11712 whole entry, looked up): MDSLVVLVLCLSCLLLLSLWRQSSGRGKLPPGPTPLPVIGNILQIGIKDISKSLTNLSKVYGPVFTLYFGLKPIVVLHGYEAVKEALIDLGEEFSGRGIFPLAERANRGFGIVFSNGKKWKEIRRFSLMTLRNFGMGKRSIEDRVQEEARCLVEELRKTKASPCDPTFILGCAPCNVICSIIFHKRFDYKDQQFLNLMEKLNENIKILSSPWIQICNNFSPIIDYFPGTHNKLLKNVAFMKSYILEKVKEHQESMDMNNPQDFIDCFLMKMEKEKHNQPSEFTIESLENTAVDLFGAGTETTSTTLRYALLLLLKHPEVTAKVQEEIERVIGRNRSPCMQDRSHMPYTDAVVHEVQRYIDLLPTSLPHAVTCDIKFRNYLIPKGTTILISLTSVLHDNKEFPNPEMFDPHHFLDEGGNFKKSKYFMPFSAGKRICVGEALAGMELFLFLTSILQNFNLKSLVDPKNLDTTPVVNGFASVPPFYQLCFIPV
# Voltage-gated inwardly rectifying potassium channel KCNH2 (Homo sapiens), sequence (Q12809 whole entry, looked up): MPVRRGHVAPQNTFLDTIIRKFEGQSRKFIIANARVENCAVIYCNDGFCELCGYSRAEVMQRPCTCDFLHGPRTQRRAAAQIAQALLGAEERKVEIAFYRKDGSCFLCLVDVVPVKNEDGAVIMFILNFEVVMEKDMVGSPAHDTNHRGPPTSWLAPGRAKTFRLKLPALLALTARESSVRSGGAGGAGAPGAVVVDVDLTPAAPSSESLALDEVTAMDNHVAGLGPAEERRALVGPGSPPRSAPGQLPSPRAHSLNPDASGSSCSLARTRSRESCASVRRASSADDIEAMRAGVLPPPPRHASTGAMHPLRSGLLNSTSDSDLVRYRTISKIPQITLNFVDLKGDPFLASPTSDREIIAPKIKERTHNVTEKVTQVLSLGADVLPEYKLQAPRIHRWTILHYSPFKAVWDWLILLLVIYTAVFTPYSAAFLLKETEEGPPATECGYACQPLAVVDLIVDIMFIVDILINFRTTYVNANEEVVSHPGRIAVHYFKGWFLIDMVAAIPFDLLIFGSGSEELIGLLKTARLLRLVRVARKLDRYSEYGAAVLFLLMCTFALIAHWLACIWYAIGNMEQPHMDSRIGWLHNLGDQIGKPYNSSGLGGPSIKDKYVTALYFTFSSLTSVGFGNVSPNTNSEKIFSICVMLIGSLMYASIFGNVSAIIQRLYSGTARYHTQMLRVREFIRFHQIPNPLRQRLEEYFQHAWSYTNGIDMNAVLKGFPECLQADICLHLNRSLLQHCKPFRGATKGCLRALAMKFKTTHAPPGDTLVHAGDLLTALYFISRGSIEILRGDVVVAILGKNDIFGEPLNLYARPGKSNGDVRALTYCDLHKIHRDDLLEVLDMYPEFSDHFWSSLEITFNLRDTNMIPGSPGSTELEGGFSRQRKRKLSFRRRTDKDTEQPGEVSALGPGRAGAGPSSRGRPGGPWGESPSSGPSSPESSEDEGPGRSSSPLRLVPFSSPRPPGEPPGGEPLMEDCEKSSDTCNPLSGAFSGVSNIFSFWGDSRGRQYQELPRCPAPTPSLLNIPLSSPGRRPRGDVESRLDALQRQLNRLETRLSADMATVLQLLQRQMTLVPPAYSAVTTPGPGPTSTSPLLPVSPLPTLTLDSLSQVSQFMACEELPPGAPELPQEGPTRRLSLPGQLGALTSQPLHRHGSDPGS
# Cytochrome P450 1A2 (Homo sapiens), sequence (P05177 whole entry, looked up): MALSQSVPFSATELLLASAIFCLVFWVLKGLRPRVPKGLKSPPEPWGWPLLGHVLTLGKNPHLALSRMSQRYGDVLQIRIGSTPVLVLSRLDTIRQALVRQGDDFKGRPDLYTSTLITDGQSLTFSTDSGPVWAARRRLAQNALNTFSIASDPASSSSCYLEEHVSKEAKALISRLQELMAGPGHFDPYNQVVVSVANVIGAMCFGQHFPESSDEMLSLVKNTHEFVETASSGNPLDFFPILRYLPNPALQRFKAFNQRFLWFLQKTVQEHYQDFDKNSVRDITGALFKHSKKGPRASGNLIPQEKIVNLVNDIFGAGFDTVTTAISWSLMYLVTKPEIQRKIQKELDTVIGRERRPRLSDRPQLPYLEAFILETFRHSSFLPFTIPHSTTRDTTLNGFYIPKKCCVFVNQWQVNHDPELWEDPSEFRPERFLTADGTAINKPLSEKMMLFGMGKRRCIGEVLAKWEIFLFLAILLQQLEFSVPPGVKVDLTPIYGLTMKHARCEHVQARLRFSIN
# Cytochrome P450 3A4 (Homo sapiens), sequence (P08684 whole entry, looked up): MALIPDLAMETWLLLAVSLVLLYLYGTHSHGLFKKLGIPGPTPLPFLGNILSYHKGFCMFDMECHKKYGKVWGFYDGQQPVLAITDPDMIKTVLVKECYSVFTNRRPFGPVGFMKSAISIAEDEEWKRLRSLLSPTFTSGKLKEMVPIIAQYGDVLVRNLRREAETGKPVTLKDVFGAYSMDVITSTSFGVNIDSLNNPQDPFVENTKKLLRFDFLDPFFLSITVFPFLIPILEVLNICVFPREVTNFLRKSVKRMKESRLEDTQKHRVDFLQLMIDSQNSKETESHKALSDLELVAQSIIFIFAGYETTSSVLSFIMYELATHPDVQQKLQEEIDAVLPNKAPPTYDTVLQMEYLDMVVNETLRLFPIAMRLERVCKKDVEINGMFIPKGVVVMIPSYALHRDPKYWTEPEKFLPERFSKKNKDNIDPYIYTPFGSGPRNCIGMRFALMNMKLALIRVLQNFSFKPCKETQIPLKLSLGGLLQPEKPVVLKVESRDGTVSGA
# Cytochrome P450 2C19 (Homo sapiens), sequence (P33261 whole entry, looked up): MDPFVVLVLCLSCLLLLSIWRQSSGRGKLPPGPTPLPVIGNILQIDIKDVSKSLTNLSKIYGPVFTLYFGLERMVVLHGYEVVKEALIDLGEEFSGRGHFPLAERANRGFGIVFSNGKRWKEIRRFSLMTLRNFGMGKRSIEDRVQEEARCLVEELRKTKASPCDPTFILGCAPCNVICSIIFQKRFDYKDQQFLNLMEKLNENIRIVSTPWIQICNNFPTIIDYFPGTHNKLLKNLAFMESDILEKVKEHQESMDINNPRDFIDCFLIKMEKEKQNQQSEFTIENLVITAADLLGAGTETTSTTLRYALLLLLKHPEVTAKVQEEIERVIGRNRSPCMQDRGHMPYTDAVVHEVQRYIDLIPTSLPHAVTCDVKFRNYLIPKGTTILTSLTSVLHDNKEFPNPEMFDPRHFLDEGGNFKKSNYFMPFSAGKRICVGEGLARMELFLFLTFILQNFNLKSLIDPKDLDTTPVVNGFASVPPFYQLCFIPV
Structure (SMILES),Potency [1],Potency [2],Potency [3],Potency [4],Potency [5]
CCCCOC(=O)CCS,inactive,inactive,,,
CCCCCCOC(=O)C(C)C,inactive,inactive,inactive,,
OC(CCCN1CCCCC1)(c1ccccc1)c1ccccc1,inactive,,inactive,inactive,
NC(=O)Nc1ccc(Cl)c(Cl)c1,inactive,inactive,,8.91 µM (active),
CN1CCCN=C1/C=C/c1cccs1,inactive,,,,
CCCCN(CCCC)CCCOC(=O)c1ccc(N)cc1,9.52 µM (active),inactive,inactive,inactive,
CC1(C)C2=CCCC(C)(C)[C@]23CC[C@H]1C3,inactive,35.6 µM (active),79.6 µM (active),,
c1ccc(COCc2ccccc2)cc1,inactive,inactive,,inactive,
CN(C(=O)C(Cl)Cl)c1ccc(OC(=O)c2ccco2)cc1,inactive,inactive,15.5 µM (active),inactive,
O=C(O)Cc1ccc(-c2ccccc2)cc1,inactive,inactive,,inactive,
CCNC(=O)N1CCN(CCCC(c2ccc(F)cc2)c2ccc(F)cc2)CC1,0.107 µM (active),inactive,,inactive,
Nc1c(I)cc(I)c(C(=O)N(CCC(=O)O)c2ccccc2)c1I,inactive,inactive,,inactive,
CC[C@H](NC(=O)c1cc(F)ccc1NS(=O)(=O)c1cccc2cccnc12)c1ccccc1,inactive,1.5 µM (active),9.49 µM (active),inactive,
CC1=C(C=O)C(C)(C)CCC1,inactive,,,inactive,
Cn1c(=O)c2c(ncn2CC(=O)O)n(C)c1=O,,inactive,inactive,inactive,
CC[C@@H]([C@H](C)O)n1ncn(-c2ccc(N3CCN(c4ccc(OC[C@@H]5CO[C@@](Cn6cncn6)(c6ccc(F)cc6F)C5)cc4)CC3)cc2)c1=O,,,,inactive,

Structure (SMILES),Potency [1],Potency [2],Potency [3],Potency [4],Potency [5]
CC(C)(C)C(=O)O,inactive,inactive,,,
O=C(N/N=C/c1ccc([N+](=O)[O-])o1)c1ccc(O)cc1,,inactive,,,
COC(=O)[C@@H]1CC2=CC(=O)CC[C@]2(C)[C@@]23O[C@@H]2C[C@@]2(C)[C@@H](CC[C@@]24CCC(=O)O4)[C@H]13,,inactive,inactive,inactive,
CCN(CC)CCNC(=O)c1ccc(NC(C)=O)cc1,,inactive,inactive,inactive,
O=C(O)c1snc(Cl)c1Cl,inactive,inactive,,,
CCCc1c(OCCCOc2ccc(OCC(=O)O)cc2)ccc(C(C)=O)c1O,inactive,inactive,8.94 µM (active),,
C/C(=N/NC(=O)c1ccncc1)C(=O)O,inactive,inactive,,inactive,
CC(=N\O)/C(C)=N/O,inactive,inactive,inactive,35.6 µM (active),
COC(=O)Nc1nc2ccc(C(=O)c3cccs3)cc2[nH]1,inactive,inactive,,12.9 µM (active),
CC(C)=CC=O,,inactive,,,inactive
Cc1cc(C(=C2C=CC(=Nc3ccc(S(=O)(=O)O)cc3S(=O)(=O)O)C=C2)c2ccc(Nc3ccc(S(=O)(=O)O)cc3)cc2)ccc1N,,inactive,,inactive,
O=C(OCCOCCO)c1ccccc1Nc1cccc(C(F)(F)F)c1,,,17.4 µM (active),12.3 µM (active),
CC(=O)[C@H]1CC[C@H]2[C@@H]3C[C@H](C)C4=CC(=O)CC[C@]4(C)[C@H]3[C@@H](O)C[C@]12C,inactive,,,inactive,
CC(=O)Nc1ccccc1C,inactive,inactive,inactive,inactive,
CCc1nn(CCCN2CCN(c3cccc(Cl)c3)CC2)c(=O)n1CCOc1ccccc1,1.51 µM (active),,inactive,inactive,
